# Assay results from article PMC5540273 (PLoS ONE, 2017).
# Key:
# Conditions in all cases: concentration: 1 μM, replicates: in singlicate; n = 1
# MST2 = system: T1, MST2
# T1 construct: gene STK3
# MST3 = system: T2, MST3
# T2 construct: gene STK24
# MST4 = system: MST4
# MTOR = system: MTOR
# MUSK = system: MUSK
# MYLK2 = system: MYLK2
# MYLK4 = system: MYLK4
# MYLK = system: MYLK
# MYO3A = system: MYO3A
# MYO3B = system: MYO3B
# 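Further: KINOMEscan kinase panel screen.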
Compound,%Inh (MST2) [%],%Inh (MST3) [%],%Inh (MST4) [%],%Inh (MTOR) [%],%Inh (MUSK) [%],%Inh (MYLK2) [%],%Inh (MYLK4) [%],%Inh (MYLK) [%],%Inh (MYO3A) [%],%Inh (MYO3B) [%]
Cc1nnc(-c2ccc3occ(-c4ccc(S(C)=O)cc4)c3c2)[nH]1 (stereo not drawn),0,11,0,10,16,4,7,11,0,2
Cc1c(O)cccc1Nc1ccnc2ccc(C(F)(F)F)cc12.Cl [GW466413],0,0,0,0,0,0,0,0,0,0
COc1cccc(-c2cc(-c3c[nH]nc3-c3ccccn3)ccn2)c1 [GW680338],0,0,30,33,0,0,9,0,8,3
C[C@@H]1CCCCN1c1cc(-c2ccc3c(N)n[nH]c3c2)nc(N)n1 [GSK2258759],0,7,0,2,5,0,0,5,30,0
COc1ccccc1CNC(=O)c1cc(C(=O)c2ccccc2C)c[nH]1 [GSK364507],0,0,0,13,7,6,3,19,6,2
Cc1cccc(-c2nc(-c3ccc(S(C)(=O)=O)cc3)sc2-c2ccnc(NCCc3ccccc3)c2)c1,4,0,32,0,0,14,12,0,10,0
O=C(Nc1n[nH]c2nc(-c3nccs3)c(Br)cc12)C1CCCC1 [SB-742609],0,0,6,11,31,90,27,0,0,0
COc1ccc(Nc2nccc(-c3cccc(NC(=O)c4cc5cc(F)ccc5[nH]4)c3)n2)cc1 [GSK1229782],24,15,0,21,6,19,11,31,60,0
Cl.NC(=O)c1cccc(Nc2nccc(Nc3ccc(Oc4cccc(Cl)c4)c(Cl)c3)n2)c1 [GW659008],0,10,0,0,13,21,14,3,6,3
Cc1ccc(NC(=O)Nc2cc(C(C)(C)C)nn2-c2ccccc2)cc1 [GSK1014915],23,5,13,30,17,9,4,11,0,0
CN1C(=O)C(Nc2ccc(Cl)c(C(=O)O)c2)=C(c2ccc(Cl)cc2)C1=O [SB-404290],0,0,33,0,13,0,5,12,11,31
CS(=O)(=O)c1ccc(-c2nc3n(c2-c2ccncc2)CCC3)cc1 [SKF-105942],0,0,0,0,12,0,4,17,25,77
COc1cc2nccc(Nc3ccc(NC(=O)c4ccc(C)cc4)c(O)c3)c2cc1OC.Cl [GW440132],0,0,0,4,13,4,0,11,10,0
Fc1cccc(COc2nnc(-c3ccc4c(c3)CCO4)o2)c1,0,25,0,3,3,0,4,0,0,5
Cl.Oc1ccc(-c2nc(-c3ccccc3)[nH]c2-c2ccncc2)cc1 [SB-428218],0,0,0,32,0,0,17,22,46,0
Cc1cccc(-c2nc(Nc3ccncc3)c3ccccc3n2)n1 [GW855857],0,3,0,50,17,7,7,12,0,17
O=C(Nc1ccccc1)Nc1cccc(Oc2ccc3nccn3n2)c1,0,3,0,21,0,0,0,0,0,0
Cc1csc(-c2nc(Nc3ccncc3)c3ccccc3n2)n1 [GW869640],0,11,40,74,11,5,0,26,2,36
